Data on one molecule can be found in the supplement of paper PMC8728848.

The sample as a whole holds a higher share of the strongest signals than the screen did.

Assay in all cases: glycan array binding signal (z-score within array); higher = stronger binding
What all share (conditions): glycan notation: IUPAC condensed, linker removed

The target of one assay is GlcNAc(b1-3)Gal. In short, it runs like this:
(§1)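 Columns mapping to the same glycan were averaged after glycan names were converted to IUPAC-condensed notation. The data come from 3228 arrays in the Consortium for Functional Glycomics database, limited to those with an available protein sequence. Binding is reported as a within-array Z-score averaged across arrays of one protein sequence and across linkers.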

The target in the next assay is GlcNAc(b1-3)Gal(b1-4)Glc. In short, it runs like this: as §1
In assay [1] the target is GlcNAc(b1-3)Gal(b1-4)GlcNAc. In short, it runs like this:
as §1

In assay [2] the target is GlcNAc(b1-3)[GlcNAc(b1-6)]Gal(b1-4)GlcNAc. In short, it runs like this:
as §1

The target in assay [3] is GlcNAc(b1-3)[GlcNAc(b1-6)]GlcNAc(b1-4)GlcNAc. In short, it runs like this:
as §1

For the next assay, the target named is GlcNAc3Prop(b1-4)GlcNAc. In short, it runs like this: as §1
For assay [4], the target named is Neu5Ac(a2-3)Gal(b1-4)GlcNAc(b1-3)Gal. In short, it runs like this: as §1
Assay [5] addresses Neu5Ac(a2-3)Gal(b1-4)[Fuc(a1-3)]GlcNAc6S. In short, it runs like this:
as §1

Assay [6] addresses Neu5Ac(a2-3)Gal6S(b1-4)GlcNAc. In short, it runs like this:
as §1

Assay [7] addresses Neu5Ac(a2-3)Gal6S(b1-4)[Fuc(a1-3)]GlcNAc. In short, it runs like this: as §1
For assay [8], the target named is Neu5Ac(a2-3)[GalNAc(b1-4)]Gal(b1-4)Glc. In short, it runs like this: as §1
For assay [9], the target named is Neu5Ac(a2-3)[GalNAc(b1-4)]Gal(b1-4)GlcNAc. In short, it runs like this:
as §1

Assay [10] addresses Neu5Ac(a2-6)Gal(b1-4)GlcNAc(b1-2)Man(a1-3)Man(b1-4)GlcNAc(b1-4)GlcNAc. In short, it runs like this: as §1
For assay [11], the target named is Neu5Ac(a2-6)Gal(b1-4)GlcNAc(b1-2)Man(a1-6)Man(b1-4)GlcNAc(b1-4)GlcNAc. In short, it runs like this:
as §1

Assay [12] has as its target Neu5Ac(a2-8)Neu5Ac(a2-8)Neu5Ac. In short, it runs like this: as §1
Another assay has as its target Neu5Ac(b1-6)GalNAc. In short, it runs like this: as §1

B1: F17aG (Escherichia coli), Q99003 (protein)
chain: MTNFYKVFLAVFILVCCNISQAAVSFIGSTENDVGPSLGSYSRTHAMDNLPFVYDTRNKIGYQNANVWHISKGFCVGLDGKVDLPVVGSLDGQSIYGLTEEVGLLIWMGDTKYSRGTAMSGNSWENVFSGWCVGANTASTQGLSVRVTPVILKRNSSARYSVQKTSIGSIRMRPYNGSSAGSVQTTVNFSLNPFTLNDTVTSCRLLTPSAVNVSLAAISAGQLPSSGDEVVAGTTSLKLQCDAGVTVWATLTDATTPSNRSDILTLTGASTATGVGLRIYKNTDSTPLKFGPDSPVKGNENQWQLSTGTETSPSVRLYVKYVNTGEGINPGTVNGISTFTFSYQ
Regarding B1, the “glycan array binding signal (z-score)” value is 3.9 in the assay with GlcNAc(b1-3)Gal; 8.79 with GlcNAc(b1-3)Gal(b1-4)Glc; 4.77 in assay [1]; 5.68 in assay [2]; 2.15 in [3]; 11.7 in the assay with GlcNAc3Prop(b1-4)GlcNAc. In addition, the “glycan array binding signal (z-score)” value in assay [4] was -0.158; in [5], 0.084; in assay [6], -0.233; in assay [7], -0.245; in assay [8], 0.025; in assay [9], -0.241. The “glycan array binding signal (z-score)” value is -0.177 in assay [10], -0.167 in assay [11], -0.234 in [12] and -0.34 with Neu5Ac(b1-6)GalNAc.
